Screening results deposited in PubChem BioAssay by National Center for Advancing Translational Sciences (NCATS).
Shown are actives, neighbours in structure and some others; about 10% of the full set was active somewhere.
VP16 counter: VP16 counterscreen qHTS for inhibitors of ROR gamma transcriptional activity; Drosophila S2 Gal4-VP16 UAS-luciferase, luminescence, 20 h; AID 2546, 2010; hit rate 3.5% among 310,000; Potency, µM (highest dose often 53.6 µM), for inactives: top-dose activity, negative = inhibition, actives largely listed as inhibitors;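 further: Gal4-VP16 expression switched on by copper sulfate through the metallothionein promoter; on the % scale 0 is the no-effect control and ±100 the full control effect; nearly all actives have a fitted effect of over 50% in size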
MCF10A rerep: A quantitative high throughput screen for small molecules that induce DNA re-replication in MCF 10a normal breast cells; Potency, µM (highest dose often 46.1 µM), for inactives: top-dose activity, positive = re-replication, hits mostly activators; MCF 10A DNA re-replication, Hoechst nuclear intensity, 48 h; hit rate 2.9% among 350,000; further: % of control where 0% means no effect; nearly all actives have a fitted effect of over 50% in size
RORg inh: qHTS for inhibitors of ROR gamma transcriptional activity; AID 2551, 2010; Potency, µM (series often up to 53.6 µM), for inactives: at the top dose activity change, negative = inhibition, usual class: inhibitors; hit rate 5.4% among 310,000; Drosophila S2 Gal4-RORgamma UAS-luciferase reporter, 20 h; Nuclear receptor ROR-gamma (Mus musculus), P51450; further: on the % scale 0 is the no-effect control and ±100 the full control effect; nearly all actives have a fitted effect of over 60% in size
Target sequence (P51450 whole entry, looked up, the tested form may be a part): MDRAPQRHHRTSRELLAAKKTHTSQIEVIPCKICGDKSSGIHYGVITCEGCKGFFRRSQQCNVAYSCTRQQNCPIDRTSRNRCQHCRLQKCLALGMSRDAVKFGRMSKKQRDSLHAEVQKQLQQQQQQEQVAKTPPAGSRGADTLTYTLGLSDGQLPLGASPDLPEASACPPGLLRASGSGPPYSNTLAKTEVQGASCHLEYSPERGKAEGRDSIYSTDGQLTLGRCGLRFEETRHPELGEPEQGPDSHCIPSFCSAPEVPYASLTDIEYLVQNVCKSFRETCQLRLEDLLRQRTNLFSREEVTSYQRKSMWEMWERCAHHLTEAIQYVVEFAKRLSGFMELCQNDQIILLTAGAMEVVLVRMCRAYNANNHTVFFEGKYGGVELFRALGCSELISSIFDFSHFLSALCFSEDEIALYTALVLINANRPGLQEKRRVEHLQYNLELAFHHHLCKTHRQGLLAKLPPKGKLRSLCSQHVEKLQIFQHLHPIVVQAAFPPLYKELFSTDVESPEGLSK
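Stable Schneider cell line, Gal4 DNA-binding domain fused to ROR gamma, UAS-luciferase. Cmpd 1 hr RT → CuSO4 700 uM final → 20 hr RT → luciferase reagent 10 min → luminescence.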
ELG1 repair inh: qHTS screen for small molecules that inhibit ELG1-dependent DNA repair in human embryonic kidney (HEK293T) cells expressing luciferase-tagged ELG1. HEK293T ELG1-luciferase reporter, luminescence, 16 h; DNA damage induced by 5-fluorouridine. Potency, µM (series often up to 46.1 µM), without a hit: top-dose activity change, negative = inhibition, most hits filed as inhibitors. hit rate 2.3% among 330,000. AID 504467, 2011; further: on the % scale 0 is the no-effect control and ±100 the full control effect; nearly all actives have a fitted effect of over 55% in size
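Luminescence from the luciferase reporter, measured 30 min after ONE-Glo reagent at room temperature, was the read-out. Beforehand, 2,000 cells per well were exposed for 16 hr at 37 °C to 5-fluorouridine together with compound or vehicle.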
SW480 rerep: A quantitative high throughput screen for small molecules that induce DNA re-replication in SW480 colon adenocarcinoma cells; hit rate 1.8% among 340,000; Potency, µM (top dose mostly 46.1 µM), without a hit: top-dose re-replication activation, hits mostly activators; SW480 DNA re-replication, Hoechst DNA content imaging, 48 h; further: % of control where 0% means no effect; nearly all actives have a fitted effect of over 55% in size
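Image-based DNA-content assay: after two days of treatment, nuclei were labelled with the DNA dye Hoechst and imaged, and hits were compounds raising the count of nuclei showing high fluorescence intensity.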
Starred values were filed as active, the others as inactive; [ ] = remark or other dose. The call rests on the fitted dose curve; in most records, active means well fitted curve in the direction sought with a large enough effect; inconclusive means small, poorly fitted or top-dose-only effect, or another doubt; inactive means no such curve, though single readings can be large; an effect the other way counts as inactive or inconclusive. Potency means the concentration at half of the fitted maximal effect.

Results for O=C(c1cc(-c2ccncc2)nc2ccc(Cl)cc12)N1CCN(Cc2ccc3c(c2)OCO3)CC1 ?
VP16 counter: -13%; MCF10A rerep: -2%; RORg inh: 0%; ELG1 repair inh: 15µM*; SW480 rerep: inconclusive

What do the screens show for `CC1(C)CC(=O)/C(=C(\O)CCCN2C(=O)c3ccccc3C2=O)C(=NCCO)C1`?
VP16 counter: 5%; MCF10A rerep: 1%; RORg inh: 0%; ELG1 repair inh: 0%; SW480 rerep: -8%

Results for NC1=NC(=O)/C(=C/c2ccc(Cl)cc2Cl)S1 ?
VP16 counter: 2%; MCF10A rerep: inconclusive; RORg inh: 3%; ELG1 repair inh: 16%; SW480 rerep: 4%

What do the screens show for `Cc1csc(NC(=O)c2cccc(S(=O)(=O)N3CCCCC3)c2)n1`?
VP16 counter: 13%; MCF10A rerep: 7%; RORg inh: -22%; ELG1 repair inh: inconclusive; SW480 rerep: -3%

Results for O=C(Nc1nnc(-c2ccccc2SCc2ccccc2)s1)Nc1ccccc1F ?
VP16 counter: -2%; MCF10A rerep: 2%; RORg inh: -33%; ELG1 repair inh: 21%; SW480 rerep: 3.7µM*

Results for COc1ccc(CCNC(=O)CSc2ccccn2)cc1OC ?
VP16 counter: -2%[10 µM]; MCF10A rerep: -7%; RORg inh: 0%; ELG1 repair inh: 4%; SW480 rerep: inconclusive

Results for CCN(CC)S(=O)(=O)c1ccc(N2CCCC2)c(NC(=O)c2nn(C)c(=O)c3ccccc23)c1 ?
MCF10A rerep: 1%; ELG1 repair inh: 18µM*; SW480 rerep: 1%

How did CCC(C)NC(=O)Cc1c(C)c2cc3c(cc2oc1=O)OC(C)(C)CC3 (stereo unspecified) do in these assays?
VP16 counter: -13%; MCF10A rerep: 16%; RORg inh: 36%; ELG1 repair inh: inconclusive; SW480 rerep: 4%

How did CCOC(=O)Cc1csc(NS(=O)(=O)c2ccc([N+](=O)[O-])cc2)n1 do in these assays?
VP16 counter: 1%; MCF10A rerep: -2%; RORg inh: -22%; ELG1 repair inh: -7%; SW480 rerep: 18%

How did COc1ccc(/C(C)=N/Nc2ncc(Cl)cc2Cl)c(O)c1 do in these assays?
VP16 counter: 0.79µM*; MCF10A rerep: 16µM*; RORg inh: 0.11µM*; ELG1 repair inh: 16%; SW480 rerep: inconclusive

Results for COc1cc(OC)cc(C(=O)NCC(=O)N2CC=C(c3ccccc3)CC2)c1 ?
MCF10A rerep: inconclusive; ELG1 repair inh: inconclusive; SW480 rerep: 7.3µM*

What do the screens show for `CC(=O)Nc1ccc(-c2csc(N/N=C(/C)c3ccccc3)n2)cc1`?
VP16 counter: 16%; MCF10A rerep: 11%; RORg inh: -20%; ELG1 repair inh: 21µM*; SW480 rerep: -2%

How did COc1cc(/C=C2\SC(=Nc3ccccc3)N(CCc3c[nH]c4ccccc34)C2=O)ccc1OC(C)C(=O)O (stereo unspecified) do in these assays?
VP16 counter: inconclusive; MCF10A rerep: inconclusive; RORg inh: 1%; ELG1 repair inh: -3%; SW480 rerep: -5%

Results for CCN1CCc2c(sc(NC(=O)c3cc4ccccc4cc3OC)c2C(N)=O)C1 ?
VP16 counter: 5.6µM*; MCF10A rerep: 18µM*; RORg inh: 4.5µM*; ELG1 repair inh: 1%; SW480 rerep: 12µM*

What do the screens show for `Cc1nn2c(N3CCN(C)CC3)c3c(nc2c1-c1ccccc1)CCCC3`?
VP16 counter: 3%; MCF10A rerep: inconclusive; RORg inh: -10%; ELG1 repair inh: -1%; SW480 rerep: 21%

Results for Cc1ccc2nc(NC(=O)C3CCN(S(=O)(=O)c4cccnc4)CC3)sc2c1 ?
VP16 counter: 2%; MCF10A rerep: 10%; RORg inh: 34%; ELG1 repair inh: 16µM*; SW480 rerep: 0%

What do the screens show for `COc1ccc(C(=O)Nc2sc(C)c(-c3ccccc3)c2C#N)cc1OC`?
VP16 counter: -15%; MCF10A rerep: inconclusive; RORg inh: -17%; ELG1 repair inh: 26µM*; SW480 rerep: -10%

How did O=C(CSc1nnc(NC(=O)c2c(F)cccc2F)s1)NC1CC1 do in these assays?
VP16 counter: 4%; MCF10A rerep: -7%; RORg inh: inconclusive; ELG1 repair inh: inconclusive; SW480 rerep: -5%

What do the screens show for `O=C(CCCc1nc(-c2ccccc2)no1)NCc1cccnc1`?
VP16 counter: 5.6µM*; MCF10A rerep: 5%; RORg inh: inconclusive; ELG1 repair inh: 0%; SW480 rerep: -5%

How did Cc1ccc(NC(=S)Nc2ccc3[nH]c(=O)[nH]c3c2)cc1C do in these assays?
VP16 counter: inconclusive; MCF10A rerep: inconclusive; RORg inh: 11µM*; ELG1 repair inh: 5%; SW480 rerep: 0%

How did c1ccc2c(Cn3ccnc3)cccc2c1 do in these assays?
MCF10A rerep: 0%; ELG1 repair inh: 6%; SW480 rerep: 4%

Results for COc1cc(/C=C/C(=O)OCC(=O)c2ccc(OC(F)F)cc2)ccc1O ?
MCF10A rerep: inconclusive; ELG1 repair inh: 18µM*; SW480 rerep: 6%

What do the screens show for `COCCCn1c(=N)c(C(=O)NCC2CCCO2)cc2c(=O)n3cccc(C)c3nc21` (stereo unspecified)?
VP16 counter: -13%; MCF10A rerep: 13µM*; RORg inh: -18%; ELG1 repair inh: inconclusive; SW480 rerep: 6.5µM*

Results for Cc1cc2nc(-c3cccnc3SCC(=O)NCc3ccco3)[nH]c2cc1C ?
VP16 counter: 13µM*; MCF10A rerep: 1%; RORg inh: 11µM*; ELG1 repair inh: inconclusive; SW480 rerep: -3%

How did Cc1cccc(CC2S/C(=N/N=C/c3ccco3)NC2=O)c1 (stereo unspecified) do in these assays?
VP16 counter: 5.6µM*; MCF10A rerep: -16%; RORg inh: 0.89µM*; ELG1 repair inh: 8%; SW480 rerep: -4%

What do the screens show for `CCOC(=O)NCc1ccc(S(=O)(=O)Nc2c(C)cccc2C)cc1`?
VP16 counter: 0%; MCF10A rerep: 2%; RORg inh: 6%; ELG1 repair inh: 0%; SW480 rerep: 0%

What do the screens show for `CC(=O)O[C@H]1C(=O)[C@@]2(C)C([C@H](OC(=O)c3ccccc3)[C@]3(O)C[C@H](OC(=O)[C@H](O)[C@@H](NC(=O)c4ccccc4)c4ccccc4)C(C)=C1C3(C)C)[C@]1(OC(C)=O)CO[C@@H]1C[C@H]2O` (stereo partly specified)?
VP16 counter: 20µM*; MCF10A rerep: inconclusive; RORg inh: inconclusive; ELG1 repair inh: -25%; SW480 rerep: 2.1µM*

How did O=C(COc1ccc2c(c1)OCO2)NCc1cccs1 do in these assays?
MCF10A rerep: -2%; ELG1 repair inh: inconclusive; SW480 rerep: 1%

How did Nn1c(SCC(=O)Nc2ccccc2F)nnc1C1CCCCC1 do in these assays?
VP16 counter: 4%; MCF10A rerep: 0%; RORg inh: 7%; ELG1 repair inh: 21%; SW480 rerep: -8%

Results for COCc1cc(=O)[nH]c(Nc2nc3ccccc3o2)n1 ?
VP16 counter: inconclusive; MCF10A rerep: inconclusive; RORg inh: 3.5µM*; ELG1 repair inh: inconclusive; SW480 rerep: inconclusive
